Measurements from PubChem BioAssay (Tox21).
Values joined by “and” are separate entries in the source; they are usually repeats but may differ in a detail not shown here. Equal values may be shown once. Inconclusive results are not listed. Active and inactive are the calls of the source. Unless noted, calls follow the shape of the dose curve; as a rule, active = well fitted curve in the direction sought with a large enough effect in the repeat runs; inconclusive = weak or mixed curves; inactive = no such curve, though single readings can be large; an effect the other way counts as inactive or inconclusive.

Experiments:
[1] = qHTS assay to test for compound auto fluorescence at 535 nm (green) in HEK293 cells (AID 720680)
[2] = qHTS assay to test for compound auto fluorescence at 460 nm (blue) in HEK293 cell free culture (AID 720681)
In short: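 Blue fluorescence (Ex 405/Em 460 nm, triamterene-equivalent) was read immediately after pin transfer of compound or DMSO into medium (DMEM, 10% FBS) without cells.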

[3] = qHTS assay to test for compound auto fluorescence at 535 nm (green) in HEK293 cell free culture (AID 720682)
In short: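 Using fluorescein as calibrant, autofluorescence was quantified at 485/535 nm in cell-free DMEM containing 10% FBS after pintool addition of compound or vehicle.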

[4] = qHTS assay to test for compound auto fluorescence at 590 nm (red) in HEK293 cell free culture (AID 720683)
In short: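 Red-channel autofluorescence of compounds in culture medium (DMEM, 10% FBS), no cells, measured at 540/590 nm. Rose Bengal sodium is the reference fluorophore for equivalence.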

[5] = qHTS assay to test for compound auto fluorescence at 590 nm (red) in HepG2 cell free culture (AID 720684)
In short: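 Steps: dispense MEM/10% FBS medium, no cells; pin compound or DMSO vehicle; read red channel, Ex/Em 540/590 nm. Output given as Rose Bengal sodium equivalents.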

[6] = qHTS assay to test for compound auto fluorescence at 460 nm (blue) in HepG2 cell free culture (AID 720685)
In short: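 Compound (23 nL) or DMSO pinned into cell-free MEM with 10% FBS; blue fluorescence read at 405/460 nm excitation/emission, expressed as auto-fluorescence equivalency to triamterene.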

[7] = qHTS assay to test for compound auto fluorescence at 535 nm (green) in HepG2 cell free culture (AID 720686)
[8] = qHTS assay to test for compound auto fluorescence at 460 nm (blue) in HepG2 cells (AID 720687)
In short: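 Blue-channel autofluorescence (Ex/Em 405/460 nm, triamterene-equivalent) was measured after 1 hr compound exposure at 37 C, 5% CO2. Cells were HepG2, plated overnight at 37 C in MEM plus 10% FBS.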

[9] = target: Glucocorticoid receptor (Homo sapiens) (UniProt P04150); experiment: qHTS assay to identify small molecule agonists of the glucocorticoid receptor (GR) signaling pathway (AID 720691; active = well fitted activation curve with a large enough effect in the signal ratio in the repeat runs, not every such curve was filed as active; the % refers to the signal ratio)
In short: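 Reporter read-out: fluorescence intensity following 2 h room-temperature LiveBLAzer B/G FRET substrate loading. Prior step: GR-bla HeLa cells held 4 h, then treated 18 h at 37 C.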

[10] = target: Glucocorticoid receptor (Homo sapiens) (UniProt P04150); experiment: qHTS assay to identify small molecule antagonists of the glucocorticoid receptor (GR) signaling pathway (AID 720692; active = well fitted inhibition curve with a large enough effect in the signal ratio in the repeat runs, not every such curve was filed as active; the % refers to the signal ratio)
In short: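 Dexamethasone (5 nM final) stimulated a stably integrated GRE-beta-lactamase reporter in HeLa cells during 18 h co-incubation with compounds; signal was quantified as fluorescence intensity of B/G FRET substrate after 2 h.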

[11] = qHTS assay to identify small molecule antagonists of the glucocorticoid receptor (GR) signaling pathway - cell viability counter screen (AID 720693); also: nearly all actives have a fitted effect of over 55% in size
[12] = qHTS assay for identifying genotoxic compounds that show differential cytotoxicity against isogenic chicken DT40 cell lines with known DNA damage response pathways - wild type cell line (AID 743012); also: nearly all actives have a fitted effect of over 60% in size; also: potency is read from the fitted curve at half-maximal effect
In short: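 Using parental DT40 (300 cells/well), compounds delivered in DMSO incubate 40 h at 37 C/5% CO2. CellTiter-Glo reagent then stands 30 min at room temperature, and luminescence gives cell viability.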

[13] = qHTS assay for identifying genotoxic compounds that show differential cytotoxicity against isogenic chicken DT40 cell lines with known DNA damage response pathways - Rad54/Ku70 mutant cell line (AID 743015); also: nearly all actives have a fitted effect of over 60% in size; also: potency is read from the fitted curve at half-maximal effect
[14] = qHTS assay to identify small molecule antagonists of the androgen receptor (AR) signaling pathway - cell viability counter screen (AID 743033; also: nearly all actives have a fitted effect of over 45% in size)
[15] = qHTS assay to identify small molecule antagonists of the androgen receptor (AR) signaling pathway using the MDA cell line - cell viability counter screen (AID 743041; also: nearly all actives have a fitted effect of over 45% in size)
In short: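 Cells were plated at 3,000 per well and left 5 h. Compounds in DMSO were then pinned in, followed by R1881. After 16 h at 37C, CellTiter-Fluor fluorescence gave viability.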

[16] = qHTS assay for identifying genotoxic compounds that show differential cytotoxicity against isogenic chicken DT40 cell lines with known DNA damage response pathways - Rev3 mutant cell line (AID 743014); also: nearly all actives have a fitted effect of over 55% in size; also: potency is read from the fitted curve at half-maximal effect
[17] = target: Androgen receptor (Homo sapiens) (UniProt P10275); experiment: qHTS assay to identify small molecule agonists of the androgen receptor (AR) signaling pathway using the MDA cell line (AID 743040; also: nearly all actives have a fitted effect of over 20% in size)
In short: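 Cells plated, 5 h at 37C/0% CO2; compound or DMSO pinned; 16 h at 37C; ONE-Glo added; luminescence measured after 30 min at room temperature. Reporter line: MDA-kb2 with MMTV-luciferase responsive to AR and GR.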

[18] = target: Androgen receptor (Homo sapiens) (UniProt P10275); experiment: qHTS assay to identify small molecule antagonists of the androgen receptor (AR) signaling pathway using the MDA cell line (AID 743042; also: nearly all actives have a fitted effect of over 55% in size)
In short: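 Antagonist mode: compounds plus R1881 agonist added to MDA-kb2 AR-luc cells, incubated 16 h at 37C. Luciferase reporter luminescence quantified, with multiplexed CellTiter-Fluor readout for cell viability.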
% is scaled to controls: 0 for no effect and ±100 for the full control effect.

Sequence of Glucocorticoid receptor (Homo sapiens) (P04150 whole entry, looked up): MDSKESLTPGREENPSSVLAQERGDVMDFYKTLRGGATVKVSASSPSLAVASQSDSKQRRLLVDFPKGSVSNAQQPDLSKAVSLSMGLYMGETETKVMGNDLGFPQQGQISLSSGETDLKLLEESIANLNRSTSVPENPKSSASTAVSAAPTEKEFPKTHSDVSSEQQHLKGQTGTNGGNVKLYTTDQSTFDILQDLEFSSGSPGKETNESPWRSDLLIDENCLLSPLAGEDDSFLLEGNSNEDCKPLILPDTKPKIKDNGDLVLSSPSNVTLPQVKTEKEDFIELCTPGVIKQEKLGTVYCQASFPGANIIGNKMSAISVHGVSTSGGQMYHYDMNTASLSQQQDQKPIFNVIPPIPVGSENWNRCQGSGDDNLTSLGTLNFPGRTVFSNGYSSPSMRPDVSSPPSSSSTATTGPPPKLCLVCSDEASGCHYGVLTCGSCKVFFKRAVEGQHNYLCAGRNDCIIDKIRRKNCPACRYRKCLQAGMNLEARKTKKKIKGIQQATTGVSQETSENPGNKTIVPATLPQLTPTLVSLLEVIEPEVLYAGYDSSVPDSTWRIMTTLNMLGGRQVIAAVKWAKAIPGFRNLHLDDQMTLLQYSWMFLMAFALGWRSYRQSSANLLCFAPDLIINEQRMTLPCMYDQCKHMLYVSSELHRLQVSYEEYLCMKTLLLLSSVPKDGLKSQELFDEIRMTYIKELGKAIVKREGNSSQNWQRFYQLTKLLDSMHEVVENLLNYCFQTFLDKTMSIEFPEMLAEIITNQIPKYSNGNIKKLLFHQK
Sequence of Androgen receptor (Homo sapiens) (P10275 whole entry, looked up): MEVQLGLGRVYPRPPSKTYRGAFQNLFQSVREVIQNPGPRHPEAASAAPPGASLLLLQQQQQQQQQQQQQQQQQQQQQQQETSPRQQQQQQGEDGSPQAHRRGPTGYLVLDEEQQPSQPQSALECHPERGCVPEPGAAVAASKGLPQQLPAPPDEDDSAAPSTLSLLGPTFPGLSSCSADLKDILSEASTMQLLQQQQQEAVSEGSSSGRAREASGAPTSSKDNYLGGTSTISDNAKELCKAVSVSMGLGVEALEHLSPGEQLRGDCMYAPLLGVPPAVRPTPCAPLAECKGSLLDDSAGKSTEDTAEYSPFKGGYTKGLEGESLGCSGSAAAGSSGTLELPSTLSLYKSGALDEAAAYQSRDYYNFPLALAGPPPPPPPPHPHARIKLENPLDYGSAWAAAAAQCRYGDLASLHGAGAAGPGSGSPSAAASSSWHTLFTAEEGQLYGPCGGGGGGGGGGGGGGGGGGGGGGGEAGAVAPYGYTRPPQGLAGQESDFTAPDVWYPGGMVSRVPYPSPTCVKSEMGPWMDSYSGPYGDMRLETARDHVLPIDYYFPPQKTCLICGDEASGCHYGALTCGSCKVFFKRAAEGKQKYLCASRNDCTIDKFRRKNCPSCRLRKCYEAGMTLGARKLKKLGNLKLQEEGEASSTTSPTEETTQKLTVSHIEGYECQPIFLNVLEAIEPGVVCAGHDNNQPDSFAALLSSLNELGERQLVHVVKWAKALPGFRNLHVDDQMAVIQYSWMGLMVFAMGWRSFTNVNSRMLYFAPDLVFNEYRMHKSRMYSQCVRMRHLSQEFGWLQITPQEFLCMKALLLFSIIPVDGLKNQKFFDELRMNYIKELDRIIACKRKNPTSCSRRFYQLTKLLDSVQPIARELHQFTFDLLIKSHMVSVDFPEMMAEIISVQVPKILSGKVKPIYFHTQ

NC(Cc1ccc(Cl)cc1)C(=O)O (stereo unspecified)
inactive: Potency [1] | Potency [2] | Potency [3] | outcome [4] | outcome [5] | Potency [6] | Potency [7] | Potency [8] | Potency [9] | Potency [10] | Potency [11] | Potency [12] | Potency [13] | Potency [14] | Potency [15]

COc1cc(C(=S)N2CCOCC2)ccc1O
inactive: Potency [1] | Potency [2] | Potency [3] | outcome [4] | outcome [5] | Potency [6] | Potency [7] | Potency [8] | Potency [9] | Potency [10] | Potency [11] | Potency [12] | Potency [16] | Potency [13] | Potency [14] | outcome [17] | Potency [15] | Potency [18]

CCCCCCCCCCCCCCCCCl
inactive: fluorescence, % of fluorescein [1] -0.0655% [at 18.6 µM] | fluorescence, % of fluorescent control [2] -0.061% [at 18.6 µM] | activity change [3] -0.0974% [at 18.6 µM, stronger effect = higher value] | fluorescence, % of fluorescent control [4] -0.466% [at 18.6 µM] | fluorescence, % of Rose Bengal [5] -0.0105% [at 18.6 µM] | fluorescence, % of fluorescent control [6] -0.0526% [at 18.6 µM] | fluorescence, % of fluorescein control [7] -0.0406% [at 18.6 µM] | fluorescence, % of fluorescent control [8] -0.0903% [at 18.6 µM] | Potency [9] | Potency [10] | Potency [11] | Potency [16] | Potency [14] | Potency [15]

COc1nc(C)nc(Cl)c1NC1=NCCN1
inactive: fluorescence, % of fluorescein [1] -0.014% [at 18.6 µM] | fluorescence, % of fluorescent control [2] 0.165% [at 18.6 µM] | activity change [3] 0.0521% [at 18.6 µM, stronger effect = higher value] | fluorescence, % of fluorescent control [4] 0.101% [at 18.6 µM] | fluorescence, % of Rose Bengal [5] 0.527% [at 18.6 µM] | fluorescence, % of fluorescent control [6] 0.0137% [at 18.6 µM] | fluorescence, % of fluorescein control [7] 0.0146% [at 18.6 µM] | fluorescence, % of fluorescent control [8] 0.0089% [at 18.6 µM] | Potency [9] | Potency [10] | Potency [11] | Potency [12] | Potency [16] | Potency [13] | Potency [14] | Potency [15]

C=CC(=O)OCCCCCCCC
inactive: Potency [1] | Potency [2] | Potency [3] | outcome [4] | outcome [5] | Potency [6] | Potency [7] | Potency [8] | Potency [9] | Potency [10] | Potency [11] | Potency [12] | Potency [16] | Potency [13] | Potency [14] | Potency [15]

CNC1(C)C2CCC(C2)C1(C)C (stereo unspecified)
inactive: Potency [1] | Potency [2] | Potency [3] | outcome [4] | outcome [5] | Potency [6] | Potency [7] | Potency [8] | Potency [9] | Potency [10] | Potency [11] | Potency [12] | Potency [16] | Potency [13] | Potency [14] | Potency [15]

CCCOC(=O)c1cc(O)c(O)c(O)c1
active: Potency [12] 13.3 µM and 43.1 µM and 43.3 µM | Potency [16] 15 µM and 27.2 µM and 30.6 µM | Potency [13] 13.3 µM and 27.2 µM and 27.3 µM
inactive: Potency [1] | Potency [2] | Potency [3] | outcome [4] | outcome [5] | Potency [6] | Potency [7] | Potency [8] | Potency [9] | Potency [10] | Potency [11] | Potency [14] | Potency [15]
